Laboratory results taken from the supplement of paper PMC10338343.
± gives the standard deviation.

tested on: MILI (PIWIL2) piRISC loaded with piRNA #1 (26 nt); assay: pre-steady-state target cleavage rate (min^-1); guide: piRNA #1 5'p-UGAGGUAGUAGGUUGUAUAGUAUCCA; higher = faster piRNA-guided slicing of the target; settings: auxiliary factor: 500 nM mouse GTSF1
Summary of the method: (§1)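 The pre-steady-state cleavage rate came from a burst-and-steady-state fit to pooled data from three Cleave-'n-Seq trials, in which uncleaved targets were sequenced and normalised to depth and to weakly complementary targets. Each reaction held 0.1 nM transcribed, DNA-blocked target RNA library and 1 nM active affinity-purified piRISC carrying one synthetic guide, with or without 500 nM GTSF1 partner protein, in HEPES–potassium acetate buffer at 33 °C for 0–8 or 0–960 min. k3 was capped at 0.0001 min^-1.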

| Sequence | pre-steady-state target cleavage rate |
| --- | --- |
| GGAGACCAGACUAUACAACCUACUACCUCA | 0.193 ± 0.06 |
| GGAGACCUAACUAUACAACCUACUACCUGA | 0.108 ± 0.03 |
| GGAGACCAUACUAUUACAACCUACUACCUCA | 0.161 ± 0.013 |
| GGAGACCAUAGCUAUACAACCUACUACCUCA | 0.121 ± 0.014 |
| GGAGUGGAUACUAUACAACCUACUAACUCA | 0.018 ± 0.005 |
| GGAGAGCAUACUAUACUACCUACUACCUCA | 0.195 ± 0.016 |
| GGAGACCUAACUAUACAACCCACUACCUCA | 0.0098 ± 0.0041 |
| GGAGACCUAUCUAUACAACCUCCUACCUCA | 0.0185 ± 0.0046 |
| GGAGACGAUACUAUACAACUACUACCUCA | 0.0571 ± 0.0061 |
| GGAGUGGAUACUUUACAUCCUACUACCUCA | 0.253 ± 0.012 |
| GGAGAGGAUACUAUACAACCUACUACCUCCA | 0.152 ± 0.011 |
| GGAGUCGAUACUAUACAACGUACUACCUCA | 0.0256 ± 0.0024 |
| GGAGUGGAUACUAUGCAACCUACUACCUCA | 0.192 ± 0.009 |
| GGAGUGGAUAACUAUACAACCUACUACCUCA | 0.0667 ± 0.0071 |
| GGAGACGAUACUAUACAACCUUCUACCUCA | 0.0098 ± 0.0026 |
| GGAGACGAUUCUAUACAACCUACUACCUGA | 0.167 ± 0.021 |
| GGAGACCUAUCAUUACAACCUACUACCUCA | 0.0146 ± 0.0049 |
| GGAGAGGAUACUAUACAACCUACUACCUA | 0.104 ± 0.013 |
| GGAGUGGAUACUAUUACAACCUACUACCUCA | 0.155 ± 0.0095 |
| GGAGACCUUACUUUACAACCUAGUACCUCA | 0.047 ± 0.011 |

| Sequence | pre-steady-state target cleavage rate |
| --- | --- |
| GGAGUGAGAUACUAUACAACCUACUACCUCA | 0.189 ± 0.012 |
| GGAGUGGAUACUAUACAAGCUACUACCUCA | 0.233 ± 0.013 |
| GGAGUUGGAUACUAUACAACCUACUACCUCA | 0.184 ± 0.023 |
| GGAGUGGAAACAAUACAACCUACUACCUCA | 0.184 ± 0.018 |
| GGAGACGAUACUAUACAACCUACACCUCA | 0.00588 ± 0.0025 |
| GGAGUGGUUACAAUACAACCUACUACCUCA | 0.172 ± 0.011 |
| GGAGACGAUACUAAACAACGUACUACCUCA | 0.017 ± 0.0026 |
| GGAGAGGAUACUAUACAACCUACUACCAUCA | 0.0616 ± 0.0087 |
| GGAGACGAUACUAUAGAACCUUCUACCUCA | 0.00459 ± 0.0021 |
| GGAGACGAUACUAUAGAACGUACUACCUCA | 0.0134 ± 0.0023 |
| GGAGAGGAUACUAUACAAGGUACUACCUCA | 0.0284 ± 0.0051 |
| GGAGAGCAUACUAUACAACCAACUACCUCA | 0.00634 ± 0.0024 |
| GGAGUGGAUACUAUUCAUCCUACUACCUCA | 0.265 ± 0.016 |
| GGAGACGAUACUAUACAACCUAUUACCUCA | 0.219 ± 0.021 |
| GGAGACGAUACUAUACAACCUAUCUACCUCA | 0.17 ± 0.017 |
| GGAGUGGAGUACUAUACAACCUACUACCUCA | 0.153 ± 0.0099 |
| GGAGACGAUACUAUACAACCUACGACCUCA | 0.146 ± 0.019 |
| GGAGACGAUAGUUUACAACCUACUACCUCA | 0.129 ± 0.01 |
| GGAGACGUAUACUAUACAACCUACUACCUCA | 0.193 ± 0.013 |
| GGAGACGAUACUAUCACAACCUACUACCUCA | 0.221 ± 0.017 |

tested on: EfPiwi piRISC loaded with piRNA #1 (26 nt); assay: pre-steady-state target cleavage rate (min^-1); auxiliary factor: 500 nM Ephydatia muelleri Gtsf1; guide: piRNA #1 5'p-UGAGGUAGUAGGUUGUAUAGUAUCCA; MIWI and MILI are mouse PIWI proteins and EfPiwi is from a freshwater sponge; tags in brackets are library labels; higher = faster piRNA-guided slicing of the target; settings: not given
Summary of the method: as §1

| Sequence | pre-steady-state target cleavage rate |
| --- | --- |
| GGAGACCAGACUAUACAACCUACUACCUCA | 0.00856 ± 0.0055 |
| GGAGACCUAACUAUACAACCUACUACCUGA | 0.00393 ± 0.002 |
| GGAGACCAUACUAUUACAACCUACUACCUCA | 0.0115 ± 0.0046 |
| GGAGACCAUAGCUAUACAACCUACUACCUCA | 0.0108 ± 0.0051 |
| GGAGUGGAUACUAUACAACCUACUAACUCA | 0.00991 ± 0.0043 |
| GGAGAGCAUACUAUACUACCUACUACCUCA | 0.00584 ± 0.0027 |
| GGAGACCUAACUAUACAACCCACUACCUCA | 0.00404 ± 0.0036 |
| GGAGACCUAUCUAUACAACCUCCUACCUCA | 0.00509 ± 0.0028 |
| GGAGACGAUACUAUACAACUACUACCUCA | 0.00742 ± 0.0033 |
| GGAGUGGAUACUUUACAUCCUACUACCUCA | 0.0043 ± 0.0029 |
| GGAGAGGAUACUAUACAACCUACUACCUCCA | 0.142 ± 0.054 |
| GGAGUCGAUACUAUACAACGUACUACCUCA | 0.00501 ± 0.0019 |
| GGAGUGGAUACUAUGCAACCUACUACCUCA | 0.09 ± 0.035 |
| GGAGUGGAUAACUAUACAACCUACUACCUCA | 0.0101 ± 0.0044 |
| GGAGACGAUACUAUACAACCUUCUACCUCA | 0.00729 ± 0.0029 |
| GGAGACGAUUCUAUACAACCUACUACCUGA | 0.00463 ± 0.0026 |
| GGAGACCUAUCAUUACAACCUACUACCUCA | 0.00563 ± 0.0035 |
| GGAGAGGAUACUAUACAACCUACUACCUA | 0.217 ± 0.081 |
| GGAGUGGAUACUAUUACAACCUACUACCUCA | 0.131 ± 0.047 |
| GGAGACCUUACUUUACAACCUAGUACCUCA | 0.00395 ± 0.0033 |

| Sequence | pre-steady-state target cleavage rate |
| --- | --- |
| GGAGUGAGAUACUAUACAACCUACUACCUCA | 0.0362 ± 0.015 |
| GGAGUGGAUACUAUACAAGCUACUACCUCA | 0.008 ± 0.0032 |
| GGAGUUGGAUACUAUACAACCUACUACCUCA | 0.197 ± 0.056 |
| GGAGUGGAAACAAUACAACCUACUACCUCA | 0.00713 ± 0.0044 |
| GGAGACGAUACUAUACAACCUACACCUCA | 0.00474 ± 0.0027 |
| GGAGUGGUUACAAUACAACCUACUACCUCA | 0.00789 ± 0.0035 |
| GGAGACGAUACUAAACAACGUACUACCUCA | 0.00192 ± 0.0019 |
| GGAGAGGAUACUAUACAACCUACUACCAUCA | 0.00705 ± 0.0029 |
| GGAGACGAUACUAUAGAACCUUCUACCUCA | 0.00285 ± 0.0016 |
| GGAGACGAUACUAUAGAACGUACUACCUCA | 0.00177 ± 0.0015 |
| GGAGAGGAUACUAUACAAGGUACUACCUCA | 0.00404 ± 0.0023 |
| GGAGAGCAUACUAUACAACCAACUACCUCA | 0.00434 ± 0.0022 |
| GGAGUGGAUACUAUUCAUCCUACUACCUCA | 0.0078 ± 0.0036 |
| GGAGACGAUACUAUACAACCUAUUACCUCA | 0.0146 ± 0.0053 |
| GGAGACGAUACUAUACAACCUAUCUACCUCA | 0.00473 ± 0.0019 |
| GGAGUGGAGUACUAUACAACCUACUACCUCA | 0.0116 ± 0.0055 |
| GGAGACGAUACUAUACAACCUACGACCUCA | 0.00449 ± 0.0018 |
| GGAGACGAUAGUUUACAACCUACUACCUCA | 0.0165 ± 0.0088 |
| GGAGACGUAUACUAUACAACCUACUACCUCA | 0.0356 ± 0.013 |
| GGAGACGAUACUAUCACAACCUACUACCUCA | 0.0153 ± 0.0062 |
